Compounds with a hit are over-represented: about 32% of the library has one in this group of screens.
CYP2C9 act = activators of human CYP2C9; AID 1024; P11712; activation factor at 5 µM; 96,000 tested, 1.4% active; recombinant CYP2C9, luciferin-H conversion, luminescence; stronger effect = higher value; factor 1 = untreated enzyme, 0 = blocked;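 active = activation factor of 2 or more for CYP2C9 at a 5 µM dose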;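 note: 0 = sulfaphenazole-blocked wells and 1 = vehicle-only wells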
Target sequence (P11712 whole entry, looked up): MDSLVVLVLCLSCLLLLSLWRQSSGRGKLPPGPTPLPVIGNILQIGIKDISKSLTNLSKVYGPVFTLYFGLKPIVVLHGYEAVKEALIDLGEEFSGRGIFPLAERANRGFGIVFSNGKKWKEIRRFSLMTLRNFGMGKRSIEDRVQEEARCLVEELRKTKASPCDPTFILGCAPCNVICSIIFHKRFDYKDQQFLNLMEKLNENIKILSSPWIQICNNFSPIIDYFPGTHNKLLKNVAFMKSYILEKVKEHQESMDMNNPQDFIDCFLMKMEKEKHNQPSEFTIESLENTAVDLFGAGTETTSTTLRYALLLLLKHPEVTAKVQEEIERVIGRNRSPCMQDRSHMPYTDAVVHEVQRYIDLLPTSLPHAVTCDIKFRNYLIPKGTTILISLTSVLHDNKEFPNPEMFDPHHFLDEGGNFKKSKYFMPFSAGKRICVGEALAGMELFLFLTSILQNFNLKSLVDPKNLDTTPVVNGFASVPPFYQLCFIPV
CYP2C19 activ = increases human CYP2C19 enzyme activity; P33261; recombinant CYP2C19, luciferin-H EGE luminescence; stronger effect = higher value; 0 = fully inhibited enzyme, 1 = untreated enzyme; activation factor at 5 µM; 96,000 tested, under 10 active;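 active = activation factor of at least 2 at 5 µM in the primary screen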;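 note: 0 = wells with 2.5 mM tranylcypromine and 1 = vehicle-only wells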
CYP2C9 inh = human CYP2C9 inhibition; P11712; CYP2C9 Supersomes, luciferin-H conversion, luminescence; inhibition, % at 5 µM; 96,000 tested, 20% active; AID 777;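 active = blocking of liver enzyme CYP2C9 beyond about 50% at 5 µM, limit read from the data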
CYP2C19 inh = human CYP2C19 inhibition. CYP2C19 Supersomes, luciferin-H EGE luminescence, 30 min. 96,000 tested, 21% active. P33261. inhibition, % at 5 µM;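 active = CYP2C19 inhibition above a set limit at 5 µM in the primary screen, cut at about 50% in these data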;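 note: plate controls were negative control wells for no effect and 2.5 mM tranylcypromine positive control for full effect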
PostGolgi ctrl = growth of the yeast control strain, post-Golgi counter-screen | 98,000 tested, 5% active | AID 738 | inhibition, % at 10 µM | efflux-deficient yeast background strain, growth absorbance A615, 16 h
PostGolgi yeast = growth inhibition of a yeast mutant, post-Golgi transport screen | post-Golgi transport phenotypic cell assay | AID 739 | 98,000 tested, 0.9% active | inhibition, % at 10 µM;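 note: yeast cells grown in 1536-well plates; yeast grown about 18 h at 30C before absorbance read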
* marks the source's active call; other numbers are inactive results; nt = not tested or not shown. Cut-off read from the data, not from the text of the source, unless noted: active = inhibition above about 30%; inactive = the rest.

SMILES | CYP2C9 act | CYP2C19 activ | CYP2C9 inh | CYP2C19 inh | PostGolgi ctrl | PostGolgi yeast
O=C(CCCc1nc(-c2ccccc2)no1)NCc1cccnc1 | 0.7 | 0.8 | 31 | 21 | 5 | -1
CC1CCc2ccccc2N1C(=O)c1cccs1 (configuration not stated) | 0.7 | 0.8 | 28 | 22 | 11 | 4
CCOC(=O)C1=C(C)N=C(/N=C/N(C)C)SC1c1ccccc1 (configuration not stated) | 0.5 | 0.3 | 48 | 71* | 12 | 0
Cc1cccc(NC(=O)C2NC(=O)CC2c2ccccc2)c1C (configuration not stated) | 0.8 | 0.4 | 16 | 58* | 11 | -8
CSc1nnc(Cc2cc(=O)[nH]c(=O)[nH]2)n1-c1cc(C)ccc1C | 1 | 1 | 1 | -1 | 5 | -1
CCOC(=O)Cn1c(-c2cccnc2Cl)nc2cc(C)c(C)cc21 | 0.9 | 1 | 6 | -4 | 10 | 4
Cc1ccc(N(CC(=O)Nc2cccc(C)c2)S(=O)(=O)c2cccc3nonc23)cc1 | 0.1 | 0.4 | 89* | 55* | 6 | -5
CCOC(=O)CCNCC1COc2ccccc2O1 (configuration not stated) | 1 | 0.3 | 2 | 75* | 15 | 5
O=C(CN1CCOCC1)Nc1ccc(Br)cn1 | 1.1 | 0.9 | -9 | 8 | -4 | -5
CCOC(=O)N1CCN(C(=O)c2ccc3c(=O)n(Cc4ccccc4)c(=S)[nH]c3c2)CC1 | 0.7 | 0.6 | 29 | 36 | 10 | -8
O=C(NCc1ccco1)c1ccc(S(=O)(=O)N2CCCc3ccccc32)cc1 | 0.2 | 0.3 | 76* | 67* | 2 | -15
Cc1cc(C)c(S(=O)(=O)NCCn2ccc3ccccc32)c(C)c1 | 0.1 | 0.5 | 87* | 49 | 57* | 0
COCCCNC(=O)c1cccn2c(=O)c3cc4ccccc4cc3nc12 | 0.5 | 0.8 | 50 | 19 | 70* | 22
CCOC(=O)Cn1nc(CC)c2ccccc2c1=O | 1.1 | 1 | -15 | -2 | 5 | -4
C=CCNCCCCOc1c(Cl)cc(C)cc1Br | 1.1 | 0.4 | -10 | 57* | 23 | 7
Cc1ccc(S(=O)(=O)/N=C(\N)Nc2nc(C)c3cc(C)c(C)cc3n2)cc1 | 0.5 | 0.8 | 46 | 23 | 40* | -7
Cc1nn(Cc2ccc([N+](=O)[O-])cc2)c(=O)n1-c1cccc(F)c1 | 0.9 | 0.6 | 9 | 44 | -4 | 10
C=CCc1cccc2cc(C(=O)NC(C)(C)C)c(=O)oc12 | 0.4 | 0.4 | 55* | 65* | -10 | -15
Cc1ccc(-n2ccnc2SCC(=O)N(CC(C)C)C2CCS(=O)(=O)C2)c(C)c1 (configuration not stated) | 0.9 | 0.7 | 14 | 32 | -5 | 4
COc1ccc(S(=O)(=O)Nc2cc(C(=O)NC(C)C)ccc2N2CCOCC2)cc1 | 0.4 | 0.5 | 58* | 54* | 3 | 1
Cc1ccc(CCNC(=O)C2CCC(=O)N2C(C)C)cc1 (configuration not stated) | 1.2 | 1.1 | -19 | -8 | 3 | -6
C(=N\n1cnnc1)/c1ccc(OCc2cccc3ccccc23)cc1 | 0.2 | 0.6 | 81* | 38 | 28 | 4
O=C(NCc1cccnc1)c1c(F)c(F)c(F)c(F)c1F | 0.5 | 0.2 | 46 | 81* | 17 | 15
Cc1nccc2[nH]c(=O)c(C(=O)NCCCN(C)C3CCCCC3)cc12 | 1 | 1 | -2 | 1 | -5 | 7
O=C(Nc1ccccc1C(=O)NCCCn1ccnc1)c1ccccc1 | 0 | 0.2 | 96* | 84* | 3 | 1
SMILES | CYP2C9 act | CYP2C19 activ | CYP2C9 inh | CYP2C19 inh | PostGolgi ctrl | PostGolgi yeast
COC(=O)c1cnn(-c2nc3c(C)cccc3s2)c1C | 1.1 | 1 | -12 | -1 | 7 | 13
Brc1ccccc1OCCCCCN1CCCC1 | 1 | 0.9 | -1 | 10 | 11 | -1
CCCN1C(=O)c2ccccc2NC1c1ccc(OC)cc1O (configuration not stated) | 0.5 | 0.2 | 46 | 81* | 1 | -4
CCCC1C2C(=O)N(c3ccccc3OC)C(=O)C2ON1c1ccccc1 (configuration not stated) | 0.3 | 0.1 | 70* | 95* | 3 | -3
Cc1ccc(C(=O)CSc2nnc(-c3c[nH]c4ccccc34)o2)cc1 | 0.5 | 0.6 | 53* | 38 | -3 | -12
COCC(=O)Nc1ccc(S(=O)(=O)NCCc2ccccc2)cc1 | 0.3 | 0 | 69* | 95* | 6 | 1
COc1cc(-c2cccs2)cc(=O)c2c(C)oc(C)c12 | 0.6 | 0.9 | 41 | 13 | 3 | -9
CCN(CC)C(=O)c1ccc(C(=O)c2ccccc2)cc1 | 0.9 | 0.9 | 11 | 13 | 0 | 4
COc1ccc(N2CCN(Cc3nc(N)nc(Nc4ccc(C)c(Cl)c4)n3)CC2)cc1 | 0.3 | 0.4 | 68* | 59* | 15 | 0
Cc1ccccc1NC(=O)C1CC(=O)N(c2ccccc2F)C1 (configuration not stated) | 1 | 0.8 | -4 | 24 | 19 | 2
CCCCC(c1nnnn1C1CCCC1)N1CCN(C(=O)c2ccco2)CC1 (configuration not stated) | 0.3 | 0.3 | 69* | 73* | 7 | 1
CC1(C)NC(=O)N(CCCOc2ccccc2Br)C1=O | 0.4 | 0.1 | 57* | 89* | 12 | 2
Cc1cccc(NC(=S)NCc2cccn2C)c1 | 1 | 0.7 | -4 | 33 | 4 | -3
O=C(CC1COc2ccccc2O1)Nc1ccccn1 (configuration not stated) | 0.9 | 0.7 | 14 | 33 | 18 | 3
COc1ccc(/C=N/c2oc(-c3ccccc3)cc2C#N)cc1OC | 0.6 | 0.5 | 38 | 54* | 4 | 6
CCN(CCN(C)C)C(=O)Cn1ncc2c1-c1cc(C)ccc1OC2 | 1 | 0.7 | 1 | 27 | 4 | 8
Cc1ccc(S(=O)(=O)N/N=C2/CC(c3ccccc3)Oc3ccccc32)cc1[N+](=O)[O-] (configuration not stated) | 0 | 0.3 | 99* | 67* | 36* | -8
COC(=O)c1[nH]c2ccc(C)cc2c1NC(=O)CN1CCCc2ccccc21 | 0.2 | 0.8 | 85* | 23 | 48* | -2
COC(=O)CN(c1ccc2c(c1)OCO2)S(C)(=O)=O | 0.9 | 0.5 | 12 | 46 | 7 | 4
COc1cc(-c2nnc(SCC(=O)Nc3cc(C)on3)n2C)cc(OC)c1O | 1 | 1 | -2 | 5 | 16 | 7
O=C(Nc1ccn(C2CC(OC(=O)c3ccccc3)C(CO)O2)c(=O)n1)c1ccccc1 (configuration not stated) | 1 | 1.1 | 2 | -8 | -4 | 4
CCOC(=O)c1oc2ccc(S(=O)(=O)n3nc(-c4ccc(Cl)cc4)cc3N)cc2c1C | 0 | 0.8 | 99* | 16 | 7 | 4
c1ccc(-n2nnnc2SCc2cccc3nsnc23)cc1 | 0.6 | 1 | 38 | -2 | 17 | -6
COc1ccc(NC(=O)CC(=O)Nc2ccc(OC)cc2OC)c(OC)c1 | 1.4 | 0.7 | -41 | 35 | 18 | -5
CC1CCOC2(O1)C(=O)N(CN1CCN(c3cccc(Cl)c3)CC1)c1ccccc12 (configuration not stated) | 1 | 0.9 | 5 | 11 | 7 | 13
COC(=O)C(NC(=O)Nc1ccccc1OC)C(C)C (configuration not stated) | 0.9 | 0.4 | 12 | 59* | 9 | -6

Screens as filed in PubChem BioAssay.
